Source: PubChem BioAssay (NMMLSC)
BoNT A protease – blocks Botulinum neurotoxin A light chain protease; multiplex microsphere protease substrate cleavage, flow cytometry; inhibition, % at 10 µM; 0.17% of 360,000 active; also: plate controls were buffer without enzyme for full effect and enzyme alone for no effect
BoNT F protease – blocks Botulinum neurotoxin F light chain protease; Multiplex microsphere protease cleavage assay, flow cytometry; inhibition, % at 10 µM; 0.22% of 360,000 active; in the data active = inhibition above about 35%, passing the limit was not always enough; inconclusive = no clear call, values can overlap the other calls; also: plate controls were buffer without enzyme for full effect and enzyme alone for no effect
Autofluor counter – flagged as autofluorescent in microsphere protease counterscreen; fluorescence intensity (no concentration beside the values); 3.1% of 360,000 active; compound autofluorescence counterscreen, microsphere flow cytometry; hits give high values; in the data active = fluorescence intensity above about 16000; inconclusive = no clear call, values can overlap the other calls
Anthrax LF inh2 – blocks Bacillus anthracis lethal factor protease; P15917; multiplex microsphere protease cleavage assay, LF; inhibition, % at 10 µM; 0.12% of 360,000 active; AID 588501; also: plate controls were buffer without enzyme for full effect and enzyme alone for no effect
Numbers without * were called inactive; ? = inconclusive. This is a sample that favours compounds with a hit; in the whole collection about 3.5% have one here. Rule as the data show it, unless noted: active = inhibition above about 30%; inconclusive = no clear call, values can overlap the other calls; inactive = below that.

SMILES	BoNT A protease	BoNT F protease	Autofluor counter	Anthrax LF inh2
CC(C)(C)NC(=O)CSc1nc2ccc(NC(=O)CSc3nnnn3Cc3ccccc3)cc2s1	0.8	?	3772	-8.4
COc1ccc(S(=O)(=O)Nc2ccccc2SC)cc1C	-0.8	-0.7	23520*	-1.1
CCOc1ccc(-c2csc(NC(=O)C3CCCO3)n2)cc1 (stereo not drawn)	-2.1	-3.4	21480*	-0.9
CCOC(=O)c1nn(-c2ccc(C)c(C)c2)cc1O	-1.1	-1.2	23047*	0.9
CC1CC(C)(C)NC(=S)N1CC(=O)NCc1ccc(Cl)cc1 (stereo not drawn)	4.3	47.0*	2781	0.4
CCN1C(=O)c2ccc(-c3nc4ccccc4c(=O)o3)cc2C1=O	0.5	2.5	5692	-0.5
COc1cc(OC)cc(C(=O)Nc2ccc(S(=O)(=O)N(C)C)cc2)c1	0.6	-1.7	19847*	-2.5
CC(=O)Nc1ccc(/C=N/Nc2nncc3ccccc23)cc1	5.0	47.5*	3024	0.3
NC(=O)c1cc(S(=O)(=O)N2CCOCC2)ccc1Sc1ccccc1N	-2.0	1.5	5903	-4.3
Cc1cc(-n2nnc3ccccc32)nc2ccccc12	-2.6	-6.4	17243*	0.2
O=C(COC(=O)c1cccnc1Cl)NCCC1=CCCCC1	0.8	-3.7	4146	-5.5
CCC1(C)Cc2c(C#N)c(N)n(-c3ccccc3)c(=S)c2CO1 (stereo not drawn)	1.9	2.9	4951	-4.0
Clc1ccc(Cc2nc(-c3cccnc3)no2)cc1	0.9	0.8	21733*	-1.5
OCc1cn(-c2ccc(Cl)cc2)nn1	-1.1	-1.9	4706	-4.0
Cc1ccc(-c2ccc(S(=O)(=O)N3CCN(C)CC3)cc2)cc1	0.8	1.4	21880*	-1.6
COc1ccc(-c2noc(-c3ccccc3C(=O)N3CCOCC3)n2)cc1	6.1	8.8	20897*	0.9
CCC(CC)COC(=O)C(C#N)c1nc2ccccc2nc1N1CCN(CC)CC1 (stereo not drawn)	6.8	2.8	21646*	9.9
CC(C)c1ccc(CNC(=O)C2(C)CCCN2C)cc1 (stereo not drawn)	-0.3	-1.5	4142	-3.4
COc1cccc(-n2cc(C(=O)NC(C)C)c3ccccc3c2=O)c1	-1.5	?	4059	5.4
CN1CCN(S(=O)(=O)c2cccc(S(=O)(=O)c3cccc(S(=O)(=O)N4CCN(C)CC4)c3)c2)CC1	-1.1	-0.3	21260*	0.5
Cc1cccc(C(=O)Nc2cccnc2Cl)c1	65.8*	-160.0	2572	-24.6
CCN(CC)c1ccc(NC(=O)Cn2nnc(-c3cccc(OC)c3OC)n2)c(C)c1	-0.7	0.8	20991*	-1.3
COc1ccc(NC(=O)c2ccc(S(=O)(=O)N(C)C)cc2)cc1	0.1	2.1	3406	-4.5
COc1ccccc1CN1CCCCC1c1cccnc1 (stereo not drawn)	2.3	0.4	22672*	-0.4
CCn1c(-c2cc(-c3cccc(OC)c3)nc3ccccc23)n[nH]c1=S	2.0	1.9	19974*	-3.9
SMILES	BoNT A protease	BoNT F protease	Autofluor counter	Anthrax LF inh2
CN(CC(=O)Nc1ccc(Cl)c(Cl)c1)C(=O)CNC(=O)C1CCCCC1	0.2	-8.3	3996	-3.0
O=C(/C=C/c1ccccc1Cl)NCc1ccccc1	-0.1	-0.3	20859*	-0.5
C#CCOc1ccc(/C=C2/C(=O)N(c3cccc(C(=O)O)c3)N=C2C)cc1OC	0.5	35.3*	3037	1.5
CCOC(=O)c1c(NC(=O)CSc2nc3ccccc3s2)sc(C)c1C	5.9	22.3	?	-0.6
CN1CCN(S(=O)(=O)c2cccc([N+](=O)[O-])c2)CC1	-0.1	-0.9	20528*	-0.7
CCC(=O)c1ccc(OC(=O)N2CCOCC2)cc1	-3.1	?	4006	5.1
COC(=O)c1cc(Cl)c(NC(=O)/C=C/c2ccc(Cl)cc2)cc1OC	-2.0	-2.8	20164*	-0.9
CC(Sc1nnc(C2CC2)n1C1CC1)C(=O)NC1(C#N)CCCCC1 (stereo not drawn)	0.5	-3.1	2648	-4.4
NC(=O)NC(c1ccccc1)c1ccccc1	0.0	6.2	10031	1.0
CNC(=O)CSc1nnc(COc2ccc(Cl)cc2)n1CCOC	1.8	3.8	22197*	0.8
Cc1ccc(C(=O)Nc2cccnc2)cc1Cl	0.5	?	3361	2.5
Nc1cc(=O)[nH]c2ncnn12	0.0	-2.5	2860	2.8
CSc1nnc(CCNC(=O)OC(C)(C)C)o1	-2.4	?	4208	5.6
COc1ccc(-c2ccc(-c3nnc(-c4cc(OC)ccc4OC)o3)cc2)cc1	?	-0.5	22687*	0.8
Cc1nn(CC(O)c2ccccc2)c(C)c1Br (stereo not drawn)	-1.5	-0.4	21421*	-0.4
COC(=O)[C@@H](NCc1cccc(CN[C@H](C(=O)OC)c2ccccc2)c1)c1ccccc1	-0.9	-13.2	3710	-5.5
CC1(NC(=O)Cc2csc(-c3cccc(Cl)c3)n2)CCS(=O)(=O)C1 (stereo not drawn)	-3.4	-15.5	6196	-1.4
Cn1c(SCCCC(=O)c2ccc(F)cc2)nnc1-c1ccncc1	0.1	1.5	3301	1.3
COc1ccc(OC)c(S(=O)(=O)Nc2cccc(F)c2)c1	-0.9	1.2	16709*	-0.7
CCCSc1nnc(NC(=O)c2nc(SC)ncc2Cl)s1	?	8.2	19506*	-1.5
CC1CN(C(=O)c2ccc(C(=O)c3ccccc3)cc2)CC(C)O1 (stereo not drawn)	0.0	-16.5	7559	-3.6
O=C(CSc1ncccc1C(=O)O)NCCC1=CCCCC1	0.2	1.7	20428*	-2.8
CCOC(=O)c1c(CN2CCN(C)CC2)oc2ccc(OC)cc12	1.7	2.0	16006	0.5
CN(c1ccccc1)S(=O)(=O)c1cccc(NC(=O)CN2CCCc3ccccc32)c1	0.4	-7.5	20032*	-10.4
CNC(=S)N(Cc1ccc(OC)cc1)C1CC(=O)N(c2ccc(Cl)cc2)C1=O (stereo not drawn)	-0.7	-6.6	3248	-2.3
SMILES	BoNT A protease	BoNT F protease	Autofluor counter	Anthrax LF inh2
CCOC(=O)C1CCCN(Cc2ccc3c(c2)OCO3)C1 (stereo not drawn)	-0.3	-4.5	16327*	-0.9
Cc1cc(OC(=O)N(C)C)nc(SCc2c(Cl)cccc2Cl)n1	-1.1	-1.0	4494	-5.2
Cn1c(COc2ccc(Cl)cc2)nnc1SCC(=O)NC1CCCC1	0.9	-0.4	6037	-0.3
COc1ccc(C2N(S(=O)(=O)c3ccc(C)cc3)CCN2S(=O)(=O)c2ccc(C)cc2)cc1	-0.5	-0.1	?	-2.0
COc1ccc(N2C(=O)CS/C2=N\C(=S)Nc2ccccc2)cc1	2.5	?	4217	7.9
O=C(Cn1c(CC(=O)N2CCCC2)nc2ccccc21)NCc1ccccc1	-1.2	-3.3	24078*	-0.5
OC(c1cccc(Cl)c1)c1nc(/C=C/c2ccccc2)cs1 (stereo not drawn)	-0.6	-10.4	3328	-4.0
Cc1ccc(S(=O)(=O)N2CCN(C(=O)CN3CCOCC3)C2C(C)C)cc1 (stereo not drawn)	1.6	-0.5	22471*	2.5
COC(=O)COc1ccc(S(=O)(=O)N2CCCCCC2)cc1C	-3.5	-16.4	3591	-10.8
O=C(OCc1cn([C@@H]2C[C@H](c3ccccc3)N(Cc3cccs3)C[C@H]2O)nn1)c1ccccc1	-0.8	2.7	3973	-2.0
CC(C)CN1C(=O)c2ccc(NC(=O)c3cccs3)cc2C1=O	?	-1.1	24092*	-0.3
